For 39 compounds, outcome and AC50 results are on record in PubChem BioAssay (EPA / NIEHS).

The structures appear in SMILES notation. Where “and” joins values, the source holds several entries; their conditions need not be identical. Identical values can stand only once. Records with an inconclusive call do not appear. Calls of active or inactive are those of the source. The calls were made as follows, unless noted: active = hit-call score of the fitted dose curve at least 0.9, where 1 is the maximum; inactive = score below 0.9.

Broadly, the AC50 is the concentration giving half of the maximal activity seen.

Sequence of human Peroxisome Proliferator-activated Receptor delta (PPARd), PPARD (gene 5467) (Q03181 whole entry, looked up): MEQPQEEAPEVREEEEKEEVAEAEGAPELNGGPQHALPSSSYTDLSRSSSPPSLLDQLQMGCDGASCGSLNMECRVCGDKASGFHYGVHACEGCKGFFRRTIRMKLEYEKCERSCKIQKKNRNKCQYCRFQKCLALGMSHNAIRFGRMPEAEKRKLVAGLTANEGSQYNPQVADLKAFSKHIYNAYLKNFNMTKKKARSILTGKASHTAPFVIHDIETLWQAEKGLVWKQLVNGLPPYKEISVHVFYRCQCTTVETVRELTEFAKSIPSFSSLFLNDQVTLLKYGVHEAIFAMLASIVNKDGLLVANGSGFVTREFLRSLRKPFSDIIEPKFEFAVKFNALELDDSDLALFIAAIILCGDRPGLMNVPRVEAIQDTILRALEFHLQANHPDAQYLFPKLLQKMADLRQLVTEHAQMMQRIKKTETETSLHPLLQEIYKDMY
Sequence of human Peroxisome Proliferator-activated Receptor alpha (PPARa), PPARA (gene 5465) (Q07869 whole entry, looked up): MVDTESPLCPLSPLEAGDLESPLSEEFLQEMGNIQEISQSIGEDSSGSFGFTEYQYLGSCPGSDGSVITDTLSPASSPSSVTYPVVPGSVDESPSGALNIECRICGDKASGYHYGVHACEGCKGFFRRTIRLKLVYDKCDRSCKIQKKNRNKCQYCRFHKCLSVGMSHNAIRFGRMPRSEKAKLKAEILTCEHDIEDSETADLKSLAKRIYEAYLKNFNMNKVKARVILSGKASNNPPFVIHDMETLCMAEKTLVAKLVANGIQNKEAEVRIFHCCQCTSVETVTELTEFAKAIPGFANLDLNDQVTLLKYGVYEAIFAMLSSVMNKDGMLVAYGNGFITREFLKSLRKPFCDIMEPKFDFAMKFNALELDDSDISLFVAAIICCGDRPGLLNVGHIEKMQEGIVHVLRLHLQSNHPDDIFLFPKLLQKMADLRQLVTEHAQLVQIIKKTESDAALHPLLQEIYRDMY
Sequence of human Retinoic Acid Receptor beta (RARb), RARB (gene 5915) (P10826 whole entry, looked up): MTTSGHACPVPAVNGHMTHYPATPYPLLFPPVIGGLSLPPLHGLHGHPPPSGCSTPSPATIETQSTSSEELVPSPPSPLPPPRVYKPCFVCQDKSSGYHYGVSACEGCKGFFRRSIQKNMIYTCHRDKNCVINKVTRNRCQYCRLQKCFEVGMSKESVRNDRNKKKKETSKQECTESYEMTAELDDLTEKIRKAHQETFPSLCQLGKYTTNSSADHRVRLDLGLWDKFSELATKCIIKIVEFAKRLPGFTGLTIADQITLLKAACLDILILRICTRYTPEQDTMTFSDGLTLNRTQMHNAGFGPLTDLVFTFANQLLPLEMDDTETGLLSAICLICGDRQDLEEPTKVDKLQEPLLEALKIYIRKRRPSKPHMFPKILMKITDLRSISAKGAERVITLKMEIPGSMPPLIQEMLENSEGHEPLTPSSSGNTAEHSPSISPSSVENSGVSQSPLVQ

The first experiment addresses human Peroxisome Proliferator-activated Receptor alpha (PPARa), PPARA (gene 5465) (UniProt Q07869). Briefly: ATG_PPARa_TRANS: Attagene TRANS-FACTORIAL HepG2 Assay for human Peroxisome Proliferator-activated Receptor alpha (PPARa) (AID 2283001; active = hit-call score of the fitted dose curve at least 0.9, where 1 is the maximum).
Conditions: not given
The gist of the method:
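Transfected HepG2 cells treated with test chemical for 24 h. RNA isolated, reverse-transcribed with oligo(dT), PCR-amplified, FAM-labelled and HpaI-digested. Fragments sized by capillary electrophoresis; gain-of-signal fit relative to DMSO.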
`O=C(O)C1C(C(=O)O)C2(Cl)C(Cl)=C(Cl)C1(Cl)C2(Cl)Cl` (centres undefined): the outcome was inactive.

With `c1nc[nH]n1`, the result was inactive.

On to `Cc1ccc(C(=O)Cl)cc1`, for which the compound was called inactive.

Regarding `CCN(CC)c1ccccc1`, the compound was classed as inactive.

As to `O=P1(N(CCCl)CCCl)NCCCO1` (centres undefined), the call was inactive.

With `O=C(O)C(F)(F)OC(F)(F)C(F)(F)OC(F)(F)C(=O)O`, the result was inactive.

Take `Cn1[nH]nnc1=S`: the compound was classed as inactive.

In the case of `CCCCN(CCCC)N=O`, the outcome was inactive.

Take `O=C(O)CF`: the result was inactive.

In the case of `C/C(=N\NC(=O)Nc1cc(F)cc(F)c1)c1ncccc1C(=O)O`, the result was inactive.

Consider `N#Cc1cc([N+](=O)[O-])ccc1N`, for which the compound was classed as inactive.

As to `Cc1ccc(N)cc1N`, the call was inactive.

For `OCC(F)(F)OC(F)(F)C(F)(F)OC(F)(F)C(F)(F)OC(F)(F)CO`, the outcome was inactive.

As for `Oc1ccccc1Br`, the outcome was inactive.

With `Oc1ccc(I)cc1`, the result was inactive.

Turning to `CCOP(=S)(OCC)SCS(=O)(=O)CC`, the call was inactive.

Take `CCCCc1ccc(O)cc1`: the result was inactive.

As to `Cc1ccc([N+](=O)[O-])cc1C`, the compound was classed as inactive.

Consider `c1ccc2c(c1)sc1ccccc12`, for which the outcome was inactive.

As for `O=c1[nH]c2ccccc2c(=O)o1`, the result was inactive.

On to `Clc1ccc(Oc2ccccc2)cc1`, for which the outcome was inactive.

On to `C=CC(=O)OCC(F)(F)C(F)F`, for which the result was inactive.

For the compound `CCOC(=O)c1ccccc1N`, the outcome was inactive.

Consider `CC(=O)CCc1ccc2c(c1)OCO2`, for which the call was inactive.

Take `c1ccc(OP(Oc2ccccc2)Oc2ccccc2)cc1`: the compound was classed as inactive.

Another experiment concerns the target human Peroxisome Proliferator-activated Receptor delta (PPARd), PPARD (gene 5467) (UniProt Q03181). Briefly: ATG_PPARd_TRANS: Attagene TRANS-FACTORIAL HepG2 Assay for human Peroxisome Proliferator-activated Receptor delta (PPARd) (AID 2283002; active = hit-call score of the fitted dose curve at least 0.9, where 1 is the maximum).
Conditions: not given
The gist of the method: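 Transient HepG2 transfection (multiple GAL4-UAS RTUs, chimeric receptor-Gal4); 24 h dosing; total RNA → oligo(dT) RT → PCR → 6-FAM primer extension → HpaI cut → CE. Positive direction vs DMSO.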
For the compound `CC(Cl)CN(C)C` (centres undefined), the compound was called inactive.

In the case of `COP(=O)(O)OC`, the compound was called inactive.

As to `O=[N+]([O-])c1cc(Cl)ccc1Cl`, the outcome was inactive.

Regarding `Cc1ccc(O)cc1C`, the call was inactive.

`O=P(Oc1ccccc1)(Oc1ccccc1)Oc1ccccc1`: the compound was called inactive.

`O=c1ssc(Cl)c1Cl`: the outcome was inactive.

On to `CCCCN(CCCC)SN(C)C(=O)Oc1cccc2c1OC(C)(C)C2`, for which the result was inactive.

On to `Nc1ccc([N+](=O)[O-])cc1Cl`, for which the outcome was inactive.

As for `COC(N)=O`, the result was inactive.

On to `O=P(OCC(Br)CBr)(OCC(Br)CBr)OCC(Br)CBr` (centres undefined), for which the compound was called inactive.

In the case of `CC(O)C#N` (centres undefined), the result was inactive.

In the case of `CCOP(=S)(NC(C)C)Oc1ccccc1C(=O)OC(C)C` (centres undefined), the call was inactive.

As for `O=S1(=O)OCC2C(CO1)C1(Cl)C(Cl)=C(Cl)C2(Cl)C1(Cl)Cl` (centres undefined), the compound was classed as inactive.

Take `CCOP(=S)(S)OCC`: the outcome was inactive.

Read-out in the next experiment: Intercellular Adhesion Molecule 1 (ICAM1), ICAM1 (gene 3383)
Briefly: BSK_3C_ICAM1: BioMAP Diversity Plus: 3C Assay for Intercellular Adhesion Molecule 1 (ICAM1) Biomarker Activity (AID 2283003). The settings on record: primary human endothelial cells (HUVEC); actives raise or lower the signal. The gist of the method:
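Using DMSO as baseline, bidirectional curve fitting was applied to ICAM-1 ELISA signals from HUVEC in the 3C system, measured 24 h after compound addition.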
In the case of `O=C(O)C1C(C(=O)O)C2(Cl)C(Cl)=C(Cl)C1(Cl)C2(Cl)Cl` (centres undefined), the result was inactive.

For the compound `c1nc[nH]n1`, the outcome was inactive.

`CC(Cl)CN(C)C` (centres undefined): the outcome was inactive.

`COP(=O)(O)OC`: the outcome was inactive.

Consider `CCN(CC)c1ccccc1`, for which the result was inactive.

Regarding `O=P1(N(CCCl)CCCl)NCCCO1` (centres undefined), the result was inactive.

`O=C(O)C(F)(F)OC(F)(F)C(F)(F)OC(F)(F)C(=O)O`: the result was inactive.

Take `Cc1ccc(O)cc1C`: the outcome was inactive.

As to `CCCCN(CCCC)N=O`, the result was inactive.

Turning to `O=P(Oc1ccccc1)(Oc1ccccc1)Oc1ccccc1`, the outcome was inactive.

For the compound `N#Cc1cc([N+](=O)[O-])ccc1N`, the outcome was inactive.

In the case of `O=c1ssc(Cl)c1Cl`, the AC50 is 11.3 µM (active).

For the compound `Cc1ccc(N)cc1N`, the outcome was inactive.

With `CCCCN(CCCC)SN(C)C(=O)Oc1cccc2c1OC(C)(C)C2`, the half-maximal activity concentration (AC50) was 29.8 µM (active).

For `OCC(F)(F)OC(F)(F)C(F)(F)OC(F)(F)C(F)(F)OC(F)(F)CO`, the result was inactive.

As to `Nc1ccc([N+](=O)[O-])cc1Cl`, the outcome was inactive.

As for `O=P(OCC(Br)CBr)(OCC(Br)CBr)OCC(Br)CBr` (centres undefined), the result was inactive.

Turning to `CCOP(=S)(OCC)SCS(=O)(=O)CC`, the result was inactive.

As for `Cc1ccc([N+](=O)[O-])cc1C`, the outcome was inactive.

Consider `c1ccc2c(c1)sc1ccccc12`, for which the result was inactive.

Turning to `CCOP(=S)(NC(C)C)Oc1ccccc1C(=O)OC(C)C` (centres undefined), the result was inactive.

`O=S1(=O)OCC2C(CO1)C1(Cl)C(Cl)=C(Cl)C2(Cl)C1(Cl)Cl` (centres undefined): the result was inactive.

For `CCOP(=S)(S)OCC`, the outcome was inactive.

`C=CC(=O)OCC(F)(F)C(F)F`: the result was inactive.

With `c1ccc(OP(Oc2ccccc2)Oc2ccccc2)cc1`, the outcome was inactive.

The next experiment concerns the target human Retinoic Acid Receptor beta (RARb), RARB (gene 5915) (UniProt P10826). Briefly: ATG_RARb_TRANS: Attagene TRANS-FACTORIAL HepG2 Assay for human Retinoic Acid Receptor beta (AID 2283004; active = hit-call score of the fitted dose curve at least 0.9, where 1 is the maximum).
Conditions: not given
The gist of the method: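 Induction of reporter mRNA from a chimeric RARb-Gal4 construct was measured by RT-PCR, FAM labelling, HpaI digestion and capillary electrophoresis. Measurements followed 24 h compound treatment of transiently transfected human HepG2 liver cells, with DMSO as baseline.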
Turning to `Cc1ccc(O)cc1C`, the compound was classed as inactive.

With `Cn1[nH]nnc1=S`, the result was inactive.

For `CC(O)C#N` (centres undefined), the outcome was inactive.

As to `CCCCc1ccc(O)cc1`, the compound was classed as inactive.

`Clc1ccc(Oc2ccccc2)cc1`: the compound was classed as inactive.

A further experiment deals with Retinoic acid receptor alpha (Homo sapiens) (UniProt P10276). Briefly: ATG_RARa_TRANS: Attagene TRANS-FACTORIAL HepG2 Assay for human Retinoic Acid Receptor alpha (RARa) (AID 2283005; active = hit-call score of the fitted dose curve at least 0.9, where 1 is the maximum).
Sequence of Retinoic acid receptor alpha (Homo sapiens) (P10276 whole entry, looked up): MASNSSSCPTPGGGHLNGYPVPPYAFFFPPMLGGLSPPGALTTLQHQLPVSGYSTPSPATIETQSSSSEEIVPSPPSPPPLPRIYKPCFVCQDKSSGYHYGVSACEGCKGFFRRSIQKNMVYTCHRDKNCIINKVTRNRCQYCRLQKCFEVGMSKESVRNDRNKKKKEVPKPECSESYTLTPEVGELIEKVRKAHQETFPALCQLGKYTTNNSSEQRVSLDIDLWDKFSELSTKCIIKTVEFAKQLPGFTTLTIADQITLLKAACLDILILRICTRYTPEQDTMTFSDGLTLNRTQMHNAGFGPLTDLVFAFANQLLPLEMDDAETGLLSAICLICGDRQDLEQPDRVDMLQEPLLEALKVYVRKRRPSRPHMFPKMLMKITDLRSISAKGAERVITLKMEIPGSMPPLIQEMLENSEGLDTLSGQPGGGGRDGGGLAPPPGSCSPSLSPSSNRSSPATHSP
Conditions: not given
The gist of the method: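 Reporter transcripts, measured by RT-PCR with fluorescent labeling and capillary electrophoresis after 24 h dosing, reflect activity of an exogenous human RARa–GAL4 fusion in transiently transfected HepG2. Fitted for increase relative to DMSO.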
With `COP(=O)(O)OC`, the outcome was inactive.

As to `Cc1ccc(C(=O)Cl)cc1`, the call was inactive.

Consider `Cn1[nH]nnc1=S`, for which the compound was classed as inactive.

In the case of `O=c1[nH]c2ccccc2c(=O)o1`, the compound was classed as inactive.

For `CC(=O)CCc1ccc2c(c1)OCO2`, the outcome was inactive.

Read-out in another experiment: not listed separately
Briefly: BSK_3C_Proliferation: Cell Proliferation Assessment in the BioMAP Diversity Plus: 3C Assay (AID 2283006).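 As to AC50: potency may reflect either rise or fall in cell number versus DMSO.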 The settings on record: primary human endothelial cells (HUVEC). The gist of the method:
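Measured here: sulforhodamine B (0.1%) staining of TCA-fixed sub-confluent umbilical vein endothelial cultures 48 h post-dosing, absorbance 560 nm. DMSO served as negative control and baseline; both signal gain and loss were modelled.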
As for `O=C(O)C1C(C(=O)O)C2(Cl)C(Cl)=C(Cl)C1(Cl)C2(Cl)Cl` (centres undefined), the result was inactive.

For `c1nc[nH]n1`, the outcome was inactive.

For `CC(Cl)CN(C)C` (centres undefined), the result was inactive.

For `COP(=O)(O)OC`, the outcome was inactive.

On to `CCN(CC)c1ccccc1`, for which the result was inactive.

Regarding `O=P1(N(CCCl)CCCl)NCCCO1` (centres undefined), the result was inactive.

On to `O=C(O)C(F)(F)OC(F)(F)C(F)(F)OC(F)(F)C(=O)O`, for which the result was inactive.

Turning to `Cc1ccc(O)cc1C`, the result was inactive.

Take `CCCCN(CCCC)N=O`: the outcome was inactive.

For the compound `O=P(Oc1ccccc1)(Oc1ccccc1)Oc1ccccc1`, the AC50 is 24.9 µM (active).

For `N#Cc1cc([N+](=O)[O-])ccc1N`, the result was inactive.

In the case of `O=c1ssc(Cl)c1Cl`, the AC50 was 1.45 µM (active).

For `Cc1ccc(N)cc1N`, the result was inactive.

`CCCCN(CCCC)SN(C)C(=O)Oc1cccc2c1OC(C)(C)C2`: the concentration at half-maximal activity (AC50) is 19.8 µM (active).

With `OCC(F)(F)OC(F)(F)C(F)(F)OC(F)(F)C(F)(F)OC(F)(F)CO`, the AC50 is 5.95 µM (active) and 35.3 µM (active).

Turning to `Nc1ccc([N+](=O)[O-])cc1Cl`, the outcome was inactive.

With `O=P(OCC(Br)CBr)(OCC(Br)CBr)OCC(Br)CBr` (centres undefined), the concentration at half-maximal activity (AC50) was 11.9 µM (active).

On to `CCOP(=S)(OCC)SCS(=O)(=O)CC`, for which the outcome was inactive.

Turning to `Cc1ccc([N+](=O)[O-])cc1C`, the result was inactive.

On to `c1ccc2c(c1)sc1ccccc12`, for which the result was inactive.

As to `CCOP(=S)(NC(C)C)Oc1ccccc1C(=O)OC(C)C` (centres undefined), the result was inactive.

Take `O=S1(=O)OCC2C(CO1)C1(Cl)C(Cl)=C(Cl)C2(Cl)C1(Cl)Cl` (centres undefined): the AC50 is 25.1 µM (active).

Consider `CCOP(=S)(S)OCC`, for which the AC50 was 20.9 µM (active).

On to `C=CC(=O)OCC(F)(F)C(F)F`, for which the AC50 was 30 µM (active) and 36 µM (active).

Take `c1ccc(OP(Oc2ccccc2)Oc2ccccc2)cc1`: the result was inactive.
